Measured values reported in the supplement of paper PMC3334620.
In all, about 33,000 sequences were measured (“E-score (-0.5 to 0.5)”: median about -0.035, highest 2% from about 0.35 on). This is one part of a sample in which the highest values are shown more often than they occur.

What follows are sequences tested against T1, Pdr3 (UniProt P33200) (assay: PBM E-score (8-mer binding enrichment) (E-score (-0.5 to 0.5)); higher = stronger / more preferred TF binding). Settings: protein concentration: 200 nM; construct: GST-full length.
T1 sequence: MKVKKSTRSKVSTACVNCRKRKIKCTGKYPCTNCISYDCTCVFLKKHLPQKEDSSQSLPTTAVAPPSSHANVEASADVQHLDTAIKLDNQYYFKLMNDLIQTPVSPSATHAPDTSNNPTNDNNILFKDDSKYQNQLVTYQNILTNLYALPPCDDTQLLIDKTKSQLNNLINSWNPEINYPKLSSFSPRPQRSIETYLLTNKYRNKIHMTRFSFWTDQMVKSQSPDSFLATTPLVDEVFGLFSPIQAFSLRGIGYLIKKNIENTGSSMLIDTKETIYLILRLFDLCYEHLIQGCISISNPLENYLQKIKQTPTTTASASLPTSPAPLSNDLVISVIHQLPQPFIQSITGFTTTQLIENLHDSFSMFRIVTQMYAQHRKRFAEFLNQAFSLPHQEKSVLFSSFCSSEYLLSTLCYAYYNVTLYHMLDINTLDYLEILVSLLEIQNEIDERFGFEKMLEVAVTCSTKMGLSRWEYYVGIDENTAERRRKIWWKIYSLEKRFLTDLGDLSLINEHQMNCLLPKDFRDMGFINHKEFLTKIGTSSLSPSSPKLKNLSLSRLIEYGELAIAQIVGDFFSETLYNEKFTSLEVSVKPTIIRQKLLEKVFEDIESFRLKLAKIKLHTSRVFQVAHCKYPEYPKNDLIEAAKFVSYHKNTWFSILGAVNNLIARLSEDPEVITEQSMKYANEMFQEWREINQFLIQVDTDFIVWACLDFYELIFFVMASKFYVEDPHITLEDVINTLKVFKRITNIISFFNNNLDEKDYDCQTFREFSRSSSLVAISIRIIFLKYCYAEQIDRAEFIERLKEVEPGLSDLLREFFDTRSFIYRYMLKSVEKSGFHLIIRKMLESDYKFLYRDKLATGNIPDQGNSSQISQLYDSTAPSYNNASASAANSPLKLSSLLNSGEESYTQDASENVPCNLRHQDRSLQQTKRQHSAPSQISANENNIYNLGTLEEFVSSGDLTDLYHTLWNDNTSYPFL
Procedure, shortened: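 Using PURExpress in vitro transcription/translation, GST-tagged yeast transcription factors were made in full-length or DNA-binding-domain form. These were applied at about 100-200 nM to double-stranded universal all-10-mer Agilent arrays, and bound protein was detected with fluorescent anti-GST. Scans were normalised with masliner before the Universal PBM Analysis Suite assigned E-scores to ungapped eight-base words pooled with their reverse complements.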

Row | Sequence | PBM E-score
1 | GCAACGGA | 0.413
2 | ACCAGAAA | -0.105
3 | TCGCGGCA | 0.174
4 | GGGCGGAC | 0.373
5 | ATCCGAAA | 0.248
6 | AACGACCG | -0.146
7 | CCCGCGAC | 0.175
8 | CCGGATCC | 0.433
9 | AGCCCCGG | 0.303
10 | CACCGGAC | 0.341
11 | CCGTGTCC | 0.356
12 | ATGCTCAC | -0.048
13 | AAAACTTC | -0.029
14 | AAGGAAAT | 0.00091
15 | ATAGTCAT | -0.0921
16 | AGAGATCG | -0.137
17 | CCGGCACC | 0.369
18 | GTCGGATA | 0.218
19 | TGGGAAAA | -0.104
20 | ATGAGAAG | -0.162
21 | ACCCGCCC | 0.348
22 | GGTCCGAA | 0.319
23 | ACGCCCCG | 0.181
24 | CGGGATAA | 0.408
25 | CCCATCCC | 0.133
26 | GACGCCTA | -0.228

Row | Sequence | PBM E-score
27 | GAGGAAAA | 0.0256
28 | GAGTAGCC | -0.153
29 | GGGGATAA | 0.0548
30 | GAAAACTA | 0.0457
31 | CTGCGGAA | 0.357
32 | AGATCCCG | 0.4
33 | CCACTGCA | -0.0534
34 | GCGCCGAA | 0.241
35 | TCGGACGA | 0.233
36 | CCGAGAAA | 0.357
37 | AGGATCCG | 0.301
38 | ATGTCTGA | -0.106
39 | AGCGGAGC | 0.216
40 | ATGGAATC | 0.205
41 | GCTTTAGA | -0.238
42 | ACCCTCGG | 0.156
43 | CAGCCGGG | 0.229
44 | AAATGATG | 0.133
45 | TCCCCGGA | 0.411
46 | AAGTGCTC | -0.107
47 | GCCCCAGC | 0.0198
48 | GCGTTGCC | 0.126
49 | CCGTTCCC | 0.253
50 | CGTTCCTA | -0.0878
51 | GCAACGTA | -0.192
52 | ACGGATAC | 0.368

Row | Sequence | PBM E-score
53 | CATTCCAG | -0.131
54 | AATCTGCT | -0.15
55 | GCGCGGAA | 0.464
56 | CTTCAAAG | -0.275
57 | GTTCCAAA | -0.00321
58 | TCTCGTCA | -0.0279
59 | CGCGGTAC | 0.367
60 | CCTCTAGC | -0.247
61 | AACTTAAT | 0.115
62 | CCCGGGTA | 0.438
63 | AGCATTCA | -0.0565
64 | AGTGACTA | -0.132
65 | GCGGGTGA | 0.26
66 | GATAGTGC | -0.0798
67 | ACCGGCGC | 0.228
68 | CACAGAGG | -0.0837
69 | GCCTCATA | 0.0142
70 | CCCCGGCG | 0.162
71 | GTCCGTAA | 0.191
72 | CCGAGCCG | 0.359
73 | GTGGATAA | 0.0146
74 | CATCGGAG | 0.0478
75 | ACCGGGGA | 0.0294
76 | AGCGGATC | 0.374
77 | AAGGAAGG | -0.205
78 | CATGCCGA | 0.248

Row | Sequence | PBM E-score
79 | AACTCCTG | -0.193
80 | CTCCGGAA | 0.441
81 | ATCCCGAA | 0.308
82 | CCCGCCAC | 0.254
83 | CGTTCCAA | -0.0612
84 | CGCGAAAC | -0.00744
85 | TCCGGGAA | 0.386
86 | CGCGCTCC | 0.308
87 | CGCGGGCC | 0.379
88 | GCTACGAC | 0.0127
89 | GACCCGGA | 0.369
90 | CGCTAAAA | 0.00276
91 | GCCGGCTA | 0.248
92 | AGATAGGC | -0.16
93 | CGGACGGC | 0.244
94 | CGTCCGTA | 0.176
95 | GGCTAACA | -0.132
96 | ACGCGCGC | 0.238
97 | ACATTTAT | -0.248
98 | AACGGGAA | 0.354
99 | ATCGGAGC | 0.275
100 | CAGCTTAC | -0.193
101 | ACGGCCCG | 0.22
102 | CGTTCCGC | 0.453
103 | GCTGGTAC | 0.029
104 | ACCGCGCA | 0.0742

Row | Sequence | PBM E-score
105 | ATCGGAAT | 0.43
106 | AGTGCGGA | 0.377
107 | CCACGGCG | 0.182
108 | ACATCCGG | 0.378
109 | TCTCGGCA | 0.217
110 | CGAACGGC | 0.177
111 | GTGAAAGA | -0.0383
112 | AAGTTCCT | 0.0364
113 | GGGAATCA | 0.0382
114 | GATCCCAA | 0.0388
115 | TGTCGCAA | -0.0293
116 | CTGGAACA | 0.117
117 | AGAGGAAA | 0.0754
118 | AGCAAAAG | -0.336
119 | GCCCAGAC | -0.222
120 | CGCGGCGC | 0.398
121 | TCCGGAGA | 0.44
122 | AGTCGGCC | 0.13
123 | TCAAGGAA | -0.0766
124 | ACTACGGG | 0.118
125 | CTAACGGA | 0.389
126 | TAAGCCCA | -0.113
127 | GAGGAAGA | 0.0527
128 | ACGTCTTG | -0.178
129 | CTCACGGA | 0.325
130 | CAACGGAC | 0.261

Row | Sequence | PBM E-score
131 | AGGCGCAC | 0.147
132 | AGGCCATA | -0.0791
133 | CCGACGGC | 0.237
134 | CGCGGGAA | 0.429
135 | ACAGAGCT | -0.292
136 | CTCATTCC | 0.356
137 | AGGGAATG | -0.0936
138 | CCCGGGCA | 0.375
139 | TGGCGTAA | -0.263
140 | CCACCGGC | 0.204
141 | CGCCCGGC | 0.293
142 | GTAACGTA | -0.165
143 | CCCGCAGA | 0.235
144 | AGGTCTAA | -0.0213
145 | CATCCCGC | 0.315
146 | GACCCGGC | 0.294
147 | ATACGGAC | 0.239
148 | ACCTCGGA | 0.357
149 | ACGGGGCG | 0.183
150 | CGTGAGGA | -0.063
151 | CCCGGCAA | 0.286
152 | ACGTCCCG | 0.279
153 | AGTCGGAG | 0.134
154 | ACCGCCCG | 0.227
155 | CGCGGAGC | 0.445
156 | ATATCTGC | -0.044

Row | Sequence | PBM E-score
157 | ACGGAGAC | 0.321
158 | CTGGAAAA | 0.144
159 | TATTCGCA | -0.0986
160 | CGATTCCG | 0.466
161 | ATCGCGGG | 0.186
162 | AGCTCCGA | 0.239
163 | CCCGGAGA | 0.387
164 | AACGGGAG | 0.179
165 | GGTCCGGA | 0.413
166 | AATCCCTG | -0.0189
167 | GGGGCGGA | 0.359
168 | AGACGGAT | 0.249
169 | CTCGGACC | 0.359
170 | CGTGCTAG | -0.276
171 | CGATCTGA | 0.0713
172 | CGGCCGAC | 0.315
173 | AGCGGGGG | -0.158
174 | CAGAACCG | 0.116
175 | ATACCGCC | 0.212
176 | TAACTGTA | -0.323
